Glyco luc inh: blocks N-linked glycosylation in D54 reporter cells; actives 0.23% (n = 360,000); D54 ERlucT glycosylation luciferase reporter, 24 h; percent of 100 nM tunicamycin response; reporter increase, % at 12.5 µM;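 active = mean luciferase reporter signal, scaled so untreated is 0 and the glycosylation-blocking control 100, at or above a set limit in every replicate; inconclusive = mean reaches the limit but not every replicate does; inactive = mean below the limit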;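 note: luciferase carries N-glycosylation sites so blocking glycosylation raises the light; 0% = median of neutral control wells and 100% = median of 100 nM tunicamycin wells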
NSD2 inh: blocks human histone methyltransferase NSD2; NSD2 peptide methylation, AlphaScreen, 120 min; O96028; actives 0.54% (n = 310,000); inhibition, % at 12.5 µM; in the data active = inhibition above about 50%
Target sequence (O96028 whole entry, looked up): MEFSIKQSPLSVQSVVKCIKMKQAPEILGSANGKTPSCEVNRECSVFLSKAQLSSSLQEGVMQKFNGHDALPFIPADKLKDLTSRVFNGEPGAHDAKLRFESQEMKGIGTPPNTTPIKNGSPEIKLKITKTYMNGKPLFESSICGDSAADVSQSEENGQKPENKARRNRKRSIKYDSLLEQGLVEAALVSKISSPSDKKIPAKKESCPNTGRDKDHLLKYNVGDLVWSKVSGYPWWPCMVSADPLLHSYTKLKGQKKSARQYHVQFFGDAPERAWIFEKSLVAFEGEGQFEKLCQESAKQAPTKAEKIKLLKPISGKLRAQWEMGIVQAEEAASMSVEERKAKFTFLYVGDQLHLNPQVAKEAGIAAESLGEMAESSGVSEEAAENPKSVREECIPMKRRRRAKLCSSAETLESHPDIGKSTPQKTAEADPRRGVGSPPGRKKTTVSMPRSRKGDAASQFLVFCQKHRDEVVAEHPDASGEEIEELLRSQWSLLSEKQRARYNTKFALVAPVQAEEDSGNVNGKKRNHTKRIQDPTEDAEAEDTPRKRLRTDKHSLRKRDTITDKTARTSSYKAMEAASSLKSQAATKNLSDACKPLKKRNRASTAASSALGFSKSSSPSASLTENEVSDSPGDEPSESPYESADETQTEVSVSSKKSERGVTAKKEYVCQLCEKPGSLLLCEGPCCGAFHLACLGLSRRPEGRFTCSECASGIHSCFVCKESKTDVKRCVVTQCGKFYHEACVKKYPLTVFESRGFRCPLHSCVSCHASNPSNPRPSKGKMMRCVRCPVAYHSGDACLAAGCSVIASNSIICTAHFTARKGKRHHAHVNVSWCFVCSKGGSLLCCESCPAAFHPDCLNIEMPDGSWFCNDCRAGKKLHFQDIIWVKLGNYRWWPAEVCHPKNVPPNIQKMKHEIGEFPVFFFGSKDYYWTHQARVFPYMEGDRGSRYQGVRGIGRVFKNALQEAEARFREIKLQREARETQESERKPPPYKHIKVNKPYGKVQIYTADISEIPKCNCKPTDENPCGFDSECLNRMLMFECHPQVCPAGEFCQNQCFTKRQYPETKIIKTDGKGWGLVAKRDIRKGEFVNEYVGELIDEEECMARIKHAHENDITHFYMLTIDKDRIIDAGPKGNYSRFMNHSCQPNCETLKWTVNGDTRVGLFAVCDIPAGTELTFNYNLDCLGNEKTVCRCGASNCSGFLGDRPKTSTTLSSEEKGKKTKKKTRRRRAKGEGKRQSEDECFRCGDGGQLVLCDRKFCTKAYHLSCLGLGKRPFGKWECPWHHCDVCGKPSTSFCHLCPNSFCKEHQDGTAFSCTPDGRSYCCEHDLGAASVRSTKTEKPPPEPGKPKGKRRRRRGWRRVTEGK
Wnt bcat act: activates Wnt/beta-catenin signaling in a reporter cell assay; activation, % at 9.35 µM; AID 743398; actives 1.2% (n = 300,000); activator, plate reader; in the data active = activation above about 30%, passing the limit was not always enough; inconclusive = no clear call, values can overlap the other calls;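 note: 0% = neutral control wells and 100% = positive control wells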
MITF act: MITF TRPM1 promoter activation in melanoma cells. SK-MEL-5 TRPM1-promoter luciferase, 24 h; % of positive control, neutral wells = 0. activation, % at 12.5 µM. actives 0.75% (n = 300,000). AID 588334;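 active = mean activation of at least 80% with every replicate also reaching 80%; inconclusive = mean reaches 80% but some replicate falls short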;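 note: 0% = neutral control wells and 100% = parthenolide positive control wells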
TRPM1 prom inh: inhibitors of MITF-driven TRPM1 promoter in melanoma cells. SK-MEL-5 TRPM1 promoter luciferase, 24 h. actives 0.83% (n = 330,000). inhibition, % at 12.5 µM;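 active = mean inhibition across replicates of 60% or more, whatever share of single replicates reaches that level; inconclusive = some that reach 60%, reason not given; inactive = mean inhibition across replicates below 60%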
PfHsp90 yeast 2: inhibits growth of yeast expressing Plasmodium falciparum Hsp90; S. cerevisiae expressing PfHsp90, BacTiter-Glo ATP, 48 h; yeast lacking PDR1 and PDR3 efflux regulators; inhibition, % at 9.4 µM; actives 0.32% (n = 310,000); AID 504621;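 active = every replicate shows inhibition above about 80%, whatever the replicate mean, limit read from the data; inconclusive = mean inhibition reaches the set limit but some replicate falls short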;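 note: 0% = DMSO neutral controls and 100% = 20 µM radicicol positive controls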
Active calls of the source: *; ? = inconclusive; / = no result given. This is a sample that favours compounds with a hit; in the whole collection about 2.9% have one here.

SMILES | Glyco luc inh | NSD2 inh | Wnt bcat act | MITF act | TRPM1 prom inh | PfHsp90 yeast 2
O=C(N=Nc1c(O)[nH]c2ccc(Br)cc12)c1ccco1 | 11 | -3 | 36* | / | / | /
CN(C)S(=O)(=O)c1ccc2c(c1)/C(=C/c1cc3c([nH]1)CCCC3)C(=O)N2 | 7 | / | 35* | 69 | -78 | -4
Cc1ccc(-c2ccc(CO)o2)cc1N | 0 | 8 | 2 | 9 | -9 | -14
O=C(CCl)N(Cc1cc(=O)[nH]c2ccccc12)c1ccccc1 | -4 | 13 | -2 | -67 | 69* | 8
O=C(Nc1ccc(Cl)cn1)c1ccccc1F | -8 | 0 | 39* | 30 | -22 | 3
NC(=O)C1CCN(c2nc(-c3ccccc3Br)cs2)CC1 | / | / | 38* | / | / | /
CCCCCCC#Cc1cncc(C(=O)NNC(=O)Nc2cc(Cl)cc(Cl)c2)c1 | 2 | -2 | 42* | / | / | /
C=CCn1c(C)cc(C2=NNC(=NC(C)(C)C)SC2)c1C | -22 | 1 | -1 | -78 | 79* | -5
COc1cc(C#Cc2c(-c3cncn3C)n(C)c3ccc(-c4ccc(CN5CCOCC5)cc4)cc23)cc(OC)c1 | -4 | / | 5 | 28 | -28 | 27
S=C(c1ccc(-c2ccc(Cl)c(Cl)c2)o1)N1CCOCC1 | -9 | 2 | / | 113* | -103 | -15
Cc1ccc(CSc2nnc(-c3cccs3)o2)cc1C | / | -7 | / | / | / | /
O=c1cc(-c2ccc(O)cc2)oc2cc(O)cc(O)c12 | 1 | / | 46* | 94* | -88 | -26
COc1ccc(OCc2cccc(C(=O)O)c2)cc1 | -10 | 1 | / | -96 | 97* | 4
Cc1cnc(NC(=O)c2ccc3ncsc3c2)s1 | -8 | -3 | 48* | 47 | -45 | 3
CN(c1ccccc1)S(=O)(=O)c1ccc(NC(=O)c2nc(S(C)(=O)=O)ncc2Cl)cc1 | -19 | / | -14 | -100 | 100* | -3
CCc1ccccc1NC(=O)c1cccc(NC(=O)/C=C/c2ccco2)c1 | 4 | 0 | 110* | 2 | -3 | 22
COC(=O)c1sc(S(=O)(=O)NCCCN(C)C)c(C(=O)OC)c1C | -1 | 1 | 0 | -6 | 12 | 8
CC(Nc1nc(-c2cccnc2)nc2ccccc12)c1ccccc1 (stereo not given) | 38* | -1 | -3 | / | / | /
C=CCOc1ccc(/C=C/C(C)=N\O)cc1 | -3 | 2 | 38* | / | -70 | -41
CCOC(=O)c1ccc(NC(=O)c2nc(S(=O)(=O)Cc3ccccc3)ncc2Cl)cc1 | -15 | / | -9 | -78 | 78* | 9
NC(=O)CSc1nc2c(sc(=S)n2-c2ccccc2)c(=O)[nH]1 | 2 | -1 | -4 | 0 | 2 | 22
CCOc1cc(N2CCOCC2)c(OCC)cc1NC(=O)c1[nH]c(C)c(C(C)=O)c1C | 29* | 0 | 0 | 8 | -8 | 21
CCOc1ccc(C(=O)Nc2ccc(Cl)cn2)cc1Cl | -3 | -2 | ? | 103* | -109 | -16
NS(=O)(=O)c1ccc(CNC(=O)/C=C/c2cccc(Cl)c2)cc1 | 6 | -1 | / | -7 | 7 | -15
O=C(CCn1nnc2ccccc21)N1CCN(c2ccccc2F)CC1 | / | 6 | / | / | / | /
SMILES | Glyco luc inh | NSD2 inh | Wnt bcat act | MITF act | TRPM1 prom inh | PfHsp90 yeast 2
O=C(/C=C/c1ccco1)Oc1cccc2cccnc12 | 1 | -1 | 0 | -16 | -17 | 2
Cc1ccc(C(=O)NCCCc2ccccc2)c(C)c1 | -5 | / | 7 | 50 | -55 | 2
COc1ccc(-c2csc(C)n2)cc1Br | -2 | -5 | -2 | 45 | -42 | /
COc1ccc(S(=O)(=O)NCc2csc(C)n2)cc1OC | -3 | 2 | 3 | 10 | -24 | 3
CCCCCCCCC[n+]1cccc2c3ccccc3ccc21 | ? | / | / | -93 | 93* | 12
CN1OC[C@@H]2CN(Cc3ccccc3)[C@H](c3cccc(-c4ccccc4)c3)C[C@@H]21 | -2 | / | -3 | / | / | /
O=[N+]([O-])c1ccc(-c2ccc(C=Nc3cccc4ccccc34)o2)cc1 | 5 | / | -9 | -14 | 13 | 16
CN1CCc2nc3sc(C(=O)C45CC6CC(CC(C6)C4)C5)c(N)c3cc2C1 | -1 | 3 | -2 | 8 | -4 | 129*
COc1ccc(NC(=S)NC(=O)c2ccc(Br)o2)cc1 | 1 | -1 | 24 | 90* | -83 | 2
O=C(C=NNc1ccccc1)c1ccccc1 | -13 | 4 | 58* | 52 | -44 | -13
CC(C)Oc1ccc(CNC(=O)Oc2ccccc2)cc1 | 3 | -3 | -1 | 92* | -89 | -11
CCOC(=O)C1=C(COC(=O)c2cccc(Br)c2)NC(=O)NC1C (stereo not given) | 3 | 1 | -4 | -8 | 1 | /
O=C1c2ccccc2C(=O)C1c1nccc2ccccc12 | -14 | -3 | / | -54 | 55 | 12
CC(=O)N1CCN(c2ccc(NC(=O)c3ccc4ccccc4c3)cc2)CC1 | -3 | -8 | 12 | 31 | -28 | -35
COc1ccc(C(=O)Nc2ccccc2NC(=O)c2ccc(OC)c(OC)c2)cc1OC | / | 0 | / | / | / | /
CCN(CC)c1ccc(C2C(C(C)=O)C(=O)CC(C)(O)C2C(C)=O)cc1 (stereo not given) | 3 | -1 | / | -5 | 4 | 4
CN(C)C(CNC(=S)Nc1cccc(Cl)c1)c1cccnc1 (stereo not given) | -2 | -33 | / | 33 | -31 | 9
Cc1cc(F)ccc1NC(=O)Nc1ccc2c(c1)OCO2 | 7 | -3 | 6 | 15 | -14 | 2
O=C(Nc1ccccn1)c1ccc(S(=O)(=O)N2CCCCC2)cc1 | -3 | / | 23 | 91* | -87 | 15
Cc1ccnc(NC(=O)c2cc3ccccc3o2)c1 | -23 | -3 | 21 | -40 | 40 | /
O=C1Nc2ccc(Br)cc2/C1=C/C(=O)c1ccc2c(c1)OCO2 | 20 | 2 | 2 | -67 | 66* | 106*
Cc1cc(C)n(CC(O)COc2cccc(OCC(O)Cn3nc(C)cc3C)c2)n1 (stereo not given) | -3 | / | -2 | / | 4 | 1
O=C(NC(=O)c1ccc(F)cc1F)Nc1ccc(Cl)cc1 | 3 | -1 | 33* | 64 | -60 | 3
O=[N+]([O-])c1c(NCCCO)cc(SCc2ccco2)c2nonc12 | 5 | 4 | 2 | -6 | 9 | 19
Nc1nc(Nc2ccccc2F)sc1C(=O)c1ccccc1 | -6 | 3 | 35* | 100* | -93 | -38
CSc1nsc(N/N=C/c2ccc3c(c2)OCO3)c1C#N | -6 | -3 | 22 | 92* | -96 | -5
COc1ccc(CSc2nnc(SCC(=O)Nc3ccc(S(N)(=O)=O)cc3)s2)cc1 | / | 5 | / | / | / | /
CC(C)=CCCC1=CC[C@H]2[C@@H](C1)C(C(C)C)=CC(=O)[C@@]2(C)O | / | 2 | -2 | / | / | /
Cc1cccc(N2CN(Cc3ccco3)CNC2=S)c1 | 3 | -1 | -1 | -18 | 22 | 22
